Data: PubChem BioAssay AID1347426 (Functional Genomics Laboratory (NCATS/FGL), 2020)
In all, about 31,000 sequences went through this assay and about 1,400 (4.5%) were called active.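 Rule for the calls: active = median seed-adjusted z-score above 1 or below -1; inactive = the rest.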 The full list was thinned out, with actives kept by preference.

Test: Novel Modifiers of Survival Motor Neuron (SMN) Protein: Gene Identification via Genome-wide siRNA Screen;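 note: luminescence tracks full-length SMN protein made from the SMN2 reporter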
Settings: HEK293T SMN2-luciferase reporter, siRNA knockdown, 72 h; actives lie on both sides
Excerpt: Spinal muscular atrophy (SMA) is the most common neuromuscular autosomal recessive disorder and one of the leading genetic causes of infant death. SMA results from mutations inducing loss of function or deletion in the survival of motor neuron-1 gene (SMN1), leading to deficiency of the survival motor neuron (SMN) protein. Although a second nearly identical gene, SMN2, is retained in humans, its expression primarily produces an aberrantly spliced isoform that is largely unstable and quickly degraded. We performed a genome-wide RNAi screen using a cell-based reporter assay to identify genes and pathways that modulate SMN protein stability. The screen identified over 200 genes that led to the greatest increase or decrease in luciferase expression.
Using HEK293T cells stably expressing a luciferase reporter that combines the promoter and splicing based cassettes in tandem with the major portion of the native SMN2 cDNA with luciferase, we performed a genome-wide RNAi screen to identify modulators of SMN protein levels. Luciferase is expressed when full-length SMN protein is generated with luminescence signal proportional to SMN protein levels. Our luciferase-based reporter assay was used to screen Ambion Silencer Select Human Druggable Genome siRNA library (10418 genes, 3 unique siRNAs per gene) using lipid-based reverse transfection.
Briefly, 1 pmol of each siRNA was spotted to a well of a 384-well plate (Corning, Corning, NY) and 20 microL of serum-free DMEM containing […] of Lipofectamine RNAiMax (Life Technologies, Carlsbad, CA) was then added to each well. Transfected cells were maintained at 37 degrees C in 5% CO2 for 72 hours, 20 microL of ONE-Glo Reagent (Promega) was added to wells for luciferase quantification. Raw luminescence reads were normalized to Ambion(R) Silencer(R) Negative Control #2 siRNA, then log10 transformed. A robust statistical measure of median absolute deviation (MAD) to standardize siRNA activities from each screen. Common Seed Analysis was used to help prioritize clean hits as opposed to those appearing to arise from seed based off-target effects. Candidate modulators were defined as the genes having a MAD score greater than 1.0 or less than -1.0.

| Sequence | median seed-adjusted z-score |
| --- | --- |
| GAGUUCACCCAGAUCGAAATT against CHMP6 | -1.81 (active) |
| GUACCUUUUCCAAACCAAATT against SETD8 | -1.52 (active) |
| UGUUCAGCCUUGACUCAAATT against RHOU | -1.44 (active) |
| GGACCAAGCCCUAAAGGAATT against 4-Sep | -0.0124 (inactive) |
| GGAACAAGAGUGGACGGAATT against PIAS3 | -0.216 (inactive) |
| GAGUACAUGUACUACCUGATT against RFX1 | 0.818 (inactive) |
| GGCUAAUCGUGAACCGGAATT against DOCK8 | 0.243 (inactive) |
| GAAACGAUGAAAUAAGAUATT against PTGS1 | 0.0458 (inactive) |
| CCUUCUGAAAGAACGCAAATT against ABCA8 | -0.666 (inactive) |
| GAACUAAUCAGGAAGCUUATT against DHX40 | -0.75 (inactive) |
| GCACAAUUGAAAACUUCAATT against CYSLTR2 | 0.0461 (inactive) |
| UGGUCGUUAUGGUCCUAUATT against FUSIP1 | 0.865 (inactive) |
| CUCUCUUCGUAGAUCAAGATT against SFRS7 | 0.44 (inactive) |
| CAUGGGUGCUUAUAAGUCATT against IL1A | 1.12 (active) |
| AGAUGUACCUAUGUCAAGATT against OVOL1 | -0.0414 (inactive) |
| CGGCUACGACGAUUACGAATT against MYO15A | 0.0508 (inactive) |
| CAAAAUACAGAGUUUCUUUTT against RILP | 0.503 (inactive) |
| GCAGCUACAGGUCAUCUCATT against DGAT2 | 0.195 (inactive) |
| ACAGCGACCUUGCAAAGAATT against ZNF496 | -0.971 (inactive) |
| GGAUGGGAACAACCCUGCATT against HMGN4 | -0.0471 (inactive) |
| GAAGCACAUUGUUUCCAGATT against SERGEF | -0.308 (inactive) |
| CCAUCAAUGCGGCUCAUGUTT against TUFM | 1.07 (active) |

| Sequence | median seed-adjusted z-score |
| --- | --- |
| GGUUGCGGCUCAGAACAAATT against OAS3 | 0.147 (inactive) |
| CGGUUAGAUUUGGACAGUATT against ARHGAP9 | 0 (inactive) |
| GGGUUUAACUUUCAGAGAUTT against VN2R1P | -0.25 (inactive) |
| GAUCUUGGAUGGAUUGCUATT against OCA2 | 0.457 (inactive) |
| GCUCUUAUGCGACAGUUUATT against PFTK2 | -1.16 (active) |
| GAUGCCCAGUGUCCUGUUATT against PIF1 | -0.0455 (inactive) |
| GGUCUUUAUUCGGAAGCGATT against ZNF525 | 0.134 (inactive) |
| GUUUACCUCUGGAUACACUTT against SNRPD1 | -2.97 (active) |
| GCCGCUUUCGGAAUAAGAUTT against DGKZ | 0 (inactive) |
| GAACAGUCCCUGGUUCCCATT against ECSIT | -0.116 (inactive) |
| CAUCCUGUAUAAGUACUAUTT against RNF216 | -0.246 (inactive) |
| GGCUUCACCUAAAAACGUATT against BRCA2 | 0 (inactive) |
| GCAUCCUUGUGUACAUGUGTT against USP41 | 0.808 (inactive) |
| GUGAGAACUUUGACGAUUATT against PMP2 | 0.00618 (inactive) |
| CACUGACUCGGAAACUGCATT against IGF2BP3 | -0.636 (inactive) |
| CACGGAUUCUUGUUGGAAATT against RAB33B | -0.758 (inactive) |
| CAGUGCAACCUGGAGAGAATT against NRBP2 | 0.093 (inactive) |
| GGUGGAAGUGGUCAACGUATT against DUSP21 | -0.0724 (inactive) |
| CGGAUGCACAAGCUAAAUATT against BHLHA15 | -0.199 (inactive) |
| GCAGACUCUCGACAUCCGATT against MAFK | 1.73 (active) |
| GCCUACUGGUCAUUGAUCATT against GNMT | 0.0261 (inactive) |
| GUACUGUAGAGAAAGCGUATT against ZNF606 | 0.118 (inactive) |

| Sequence | median seed-adjusted z-score |
| --- | --- |
| CCUUUAACCAGUCUGCACATT against ZNF85 | -1.01 (active) |
| GGACAUGUGCGUCUACCGATT against HOXD13 | 0.116 (inactive) |
| AGUUAGGCACAGUCAGACATT against POLD4 | 0.225 (inactive) |
| CGGAUUGUCUAUUGCAUCATT against CALCRL | 0.28 (inactive) |
| CAAGCAUCUUUGUCAAAGATT against PTH2R | -0.492 (inactive) |
| GGAAAUCUGAAGACGAUAATT against CCAR1 | -1.18 (active) |
| UCUUAGAUGUCAAGCUGAATT against RNF7 | -1.18 (active) |
| GUGGGUAACUGGAACAAAATT against MFGE8 | 0.0367 (inactive) |
| GCAGUGCGUUCAGUGCAAATT against FHL2 | 0.475 (inactive) |
| CGACUCUGACACCACCAUATT against GOSR2 | -1.25 (active) |
| CGACUACUACUACCCUGAUTT against CCR8 | -0.206 (inactive) |
| GCAGCUCAACGGCAAAGAATT against RBM14 | -0.0317 (inactive) |
| GCUUAUAGCUGCUACAAUUTT against MTMR1 | -0.0204 (inactive) |
| CGUAUAGUCAAAGCUCAAATT against ZNF24 | 0.388 (inactive) |
| GUAUGUUCCACAUAAUGAATT against CYP19A1 | -0.321 (inactive) |
| CCGUCGAAUUUGAAGGUGATT against SULF1 | -0.128 (inactive) |
| GAAUUAUGCUACUCGAGAATT against EIF3A | -0.689 (inactive) |
| CACUGUUUAUGUAUAUGGATT against RHOT1 | -0.189 (inactive) |
| CCGAAUGAGUUUGAACAUATT against ZNF48 | -0.116 (inactive) |
| GUAUUCCAGCGAAUCCGAUTT against PAK7 | -0.202 (inactive) |
| GCCCACAUGUUUAAGGACATT against KCTD9 | 1.31 (active) |
| GAGCUGACCUUGAACGAGATT against CHGB | -1.29 (active) |

| Sequence | median seed-adjusted z-score |
| --- | --- |
| CGACUCCGGAGGAUUGAAATT against GSX2 | -0.621 (inactive) |
| CACCAGCUAUGAACGAGAATT against THOC2 | -1.22 (active) |
| GCAUUGUCUCUCUUAUGUUTT against SYVN1 | -1.41 (active) |
| AUACGGCUCUAACAGAUUATT against DBI | 0.0661 (inactive) |
| GCUUGUUCCUUCAAUUAAATT against ZNF41 | 0.342 (inactive) |
| CCCAGGCUCGAAUCCCAUATT against PLD3 | 0.066 (inactive) |
| GGAAAUCGUUCAGUAAGAATT against ZNF175 | -0.0194 (inactive) |
| GCAUCUGUGAGGAUAUUGATT against FBN3 | 0.264 (inactive) |
| CAUGAUAUCUGGACCCAAATT against SSX3 | 0 (inactive) |
| GGCUGAUUACGUUCGGGAATT against MYL2 | -0.0369 (inactive) |
| GCUGGUUAGGAACCGCUCATT against ZNF579 | -0.0604 (inactive) |
| GAAAGACAGAUCAAGAUUUTT against HOXB7 | -0.153 (inactive) |
| GAAUAUUCCUAUAGUGAUATT against MYOZ2 | 0.315 (inactive) |
| GCAGCUUCACCUAUCCGAUTT against KLF4 | 0.883 (inactive) |
| CGCUCACAGUCAUACACGUTT against SLC39A7 | 0.0554 (inactive) |
| GGACAUUGCUGAUCGCUUUTT against DMC1 | -0.00876 (inactive) |
| CGACCUAAUCAUUCACAGUTT against CYP26C1 | -0.276 (inactive) |
| GCAACUACGUGACUCGCUATT against SMUG1 | -1.38 (active) |
| GCGAAUUCAUAAGUCCAUUTT against MTMR9 | 0.133 (inactive) |
| CUACUUCCGCAACCAGCUATT against UNC119 | 0.171 (inactive) |
| GCUCAAAUGGAGAACUAAATT against GALNT8 | -0.283 (inactive) |
| CAUGAUACAGGGAAUAAAATT against ZNF619 | -0.536 (inactive) |

| Sequence | median seed-adjusted z-score |
| --- | --- |
| GAGGGACUAUUUCACGAAATT against PARD3B | 0.306 (inactive) |
| CAGGAGUGAUUAAACGGUUTT against GNAI3 | 0.0656 (inactive) |
| GAGUGGAAGUCAUACCCUATT against TTLL3 | -0.194 (inactive) |
| GGAAACCUCUGGACCUCUATT against ARID1A | -1.14 (active) |
| GGGAUUGAGUUAAAACUAUTT against SOX7 | -0.387 (inactive) |
| CAUCGAGGGUCAUACUAUUTT against POLR2A | -3.81 (active) |
| GGAAUGCUAUGAUAGACGATT against GNAQ | -1.23 (active) |
| GAAUGAUUUUCCAAAUGGATT against SLC25A21 | -0.219 (inactive) |
| CUACAAGCAUCGAUAGUAATT against EIF4G3 | -0.0562 (inactive) |
| CAGCAACCAGAGGAGUAUATT against TCF20 | 0.392 (inactive) |
| CACUAUGGAGAAACAAUAUTT against ZNF181 | -0.154 (inactive) |
| GAUUGAGAAUUCUAUUGUATT against UTP6 | -0.253 (inactive) |
| GCUUUUCCAUUAUAAGGCATT against FOXE1 | -0.316 (inactive) |
| GAGUCUGAAGGAUACUAUUTT against PGAM1 | -0.234 (inactive) |
| GGAUGCUGCUGAGAACUAUTT against PIK3R3 | -1.88 (active) |
| CAGGAUCUGUUCAACCAAATT against VWA2 | 0.584 (inactive) |
| GUUACGCCCUGAUUCUAAATT against MAT2A | -1.9 (active) |
| GGAAUCUCAUUUUAUCGUATT against SLC7A2 | -0.245 (inactive) |
| CCCUGUACGUGUACAUCAUTT against MPG | -0.0888 (inactive) |
| CCAACGACGUGGUGCAGAATT against CLDN14 | -0.456 (inactive) |
| GGACAUUUGCAUACUCCUATT against PPP1R14D | 0 (inactive) |
